The list shows a part of the results. Results filed as inconclusive are left out. Calls of active or inactive are those of the source. The call rests on the fitted dose curve; in most records, active means well fitted inhibition curve with a large enough effect; inconclusive means small, poorly fitted or top-dose-only effect, or another doubt; inactive means no such curve, though single readings can be large or run the other way.

Here are results for five compounds from PubChem BioAssay AID906 (National Center for Advancing Translational Sciences (NCATS), 2007).

This experiment in a line: Cell Viability - CRE-beta lactamase CHO cell - 40 hr assay. The note with it: CRE-bla CHO viability, ATP luminescence; max response: active compounds read low. From the text:
NIH Chemical Genomics Center [NCGC] NIH Molecular Libraries Screening Centers Network [MLSCN] National Institutes of Environmental Health Sciences [NIEHS] National Toxicology Program [NTP] MLSCN Grant: 1X01MH079867-01 Assay Provider: Marshall W. Nirenberg, U.S. National Heart, Lung and Blood Institute NCGC Assay Overview: We have developed a 1536-well cell-based assay for quantitative high throughput screening (qHTS) against a number of cell lines to determine in vitro cytotoxicity of small molecules. This particular assay uses CRE-bla CHO cell line from Invitrogen.
NCGC Assay Protocol Summary: The CellTiter-Glo luminescent cell viability assay (Promega) is a homogeneous method to measure the number of viable cells in culture. The end point readout of this assay is based on quantitation of intracellular ATP, an indicator of metabolic activity, using the luciferase reaction. Luciferase catalyzes the oxidation of beetle Luciferin to oxyluciferin and light in the presence of ATP. The luminescent signal is proportional to amount of ATP present. Using the CellTiter-Glo luminescent cell viability assay, the amount of cellular ATP was measured in the CRE-bla CHO cell line with complete culture medium following compound treatment for 40 hours. The assay was performed in opaque white Kalypsys 1536-well plates. In the screen, tamoxifen was used as positive control. The selected compounds were measured for their ability to cause acute toxicity in the cell line, as reflected by a decrease in intracellular ATP levels, in a concentration-dependent manner. Data were normalized to the controls for basal activity (DMSO only) and 100% inhibition (100 uM tamoxifen). AC50 values were determined from concentration-response data modeled with the standard Hill equation. NCGC Assay Protocol Summary 1. Reagent; 5 uL; 2000 CHO cells/well 2. Time; overnight; 37 °C incubation 3. Compounds; 23 nL; 5.9 nM to 46 uM 4. Controls; 23 nL; Tamoxifen 4.5 nM to 92 uM 5. Time; 40 hr; 37 °C incubation 6. Reagent; 5 uL; CellTiter Glo reagent 7. Time; 20 min; Room Temperature 8. Detection; Luminescence; Viewlux plate reader Keywords: cell viability, cytotoxicity, CHO cell line, luminescence, MLSMR, MLSCN, NIH Roadmap, qHTS, NCGC
Regarding `CCc1nc(Nc2ccc3nccnc3c2)c2oc3ccccc3c2n1`, the max response is -16.6% (inactive).
Consider `CC1CCc2sc3nc(N4CCN(CCO)CC4)n4ncnc4c3c2C1` (stereo not given), for which the max response was -25.1% (inactive).
As for `COc1ccc(CCNC(=O)CSc2nc(C)nc3c2oc2ccccc23)cc1OC`, the max response is -16.6% (inactive).
In the case of `Cc1nn(-c2ccccc2)c2sc(C(=O)N(Cc3ccco3)C(C)C(=O)NC(C)(C)C)cc12` (stereo not given), the Potency was 12.6 µM (active).
On to `Cc1nc(SCC(=O)Nc2cc(C)on2)c2c3c(sc2n1)CCCC3`, for which the max response is -15.8% (inactive).
